A3G deaminase – APOBEC3G DNA deaminase inhibitors, primary screen, biochemical, fluorescence, single-stranded DNA substrate, uHTS; DNA dC->dU-editing enzyme APOBEC-3G (Homo sapiens), Q9HC16; recombinant A3G, ssDNA deamination FAM/TAMRA fluorescence; inhibition, % at 20 µM; 330,000 compounds, 0.28% hits; AID 493012, 2011;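 active = inhibition of at least 40% at 20 µM, with no more than 30% in the related APOBEC3A deaminase screen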;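 also: plate controls were DMSO wells with A3G for no effect and wells lacking A3G enzyme for full effect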
Target sequence (Q9HC16 whole entry, looked up): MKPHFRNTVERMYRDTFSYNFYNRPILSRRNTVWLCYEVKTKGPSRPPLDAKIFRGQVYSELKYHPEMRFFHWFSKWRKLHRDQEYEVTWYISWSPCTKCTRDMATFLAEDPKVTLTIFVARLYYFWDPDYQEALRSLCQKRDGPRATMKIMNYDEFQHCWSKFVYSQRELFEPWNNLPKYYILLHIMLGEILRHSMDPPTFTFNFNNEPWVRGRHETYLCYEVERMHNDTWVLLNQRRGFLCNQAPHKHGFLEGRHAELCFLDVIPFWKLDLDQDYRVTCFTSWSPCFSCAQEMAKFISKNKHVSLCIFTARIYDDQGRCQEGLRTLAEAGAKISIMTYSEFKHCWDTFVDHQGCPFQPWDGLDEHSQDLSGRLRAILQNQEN
NadD block – inhibitors of S. aureus NadD, primary screen, biochemical, colorimetric, uHTS; Nicotinate-nucleotide adenylyltransferase NadD (Staphylococcus aureus N315); purified NadD enzyme, colorimetric absorbance read-out; inhibition, % at 20 µM; 360,000 compounds, 0.78% hits; AID 602399, 2012; in the data active = inhibition above about 26%
PfG6PD inh – PfG6PD enzyme inhibitors, primary screen, biochemical, fluorescence intensity, uHTS; 350,000 compounds, 0.78% hits; glucose-6-phosphate dehydrogenase-6-phosphogluconolactonase (Plasmodium falciparum 3D7); AID 504690, 2011; PfGluPho enzyme, NADPH resazurin-diaphorase fluorescence; inhibition, % at 20 µM;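 active = inhibition reaching at least a set limit at 20 µM in the primary screen, cut at about 59% in these data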;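 also: 0% = DMSO wells with substrate and 100% = DMSO wells lacking glucose-6-phosphate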
APOBEC3A inh – APOBEC3A ssDNA deaminase inhibitors, primary screen, selectivity assay for APOBEC3G inhibitor project, biochemical, FAM/TAMRA oligo cleavage fluorescence; DNA dC->dU-editing enzyme APOBEC-3A (Homo sapiens), P31941; recombinant A3A, FAM/TAMRA ssDNA deamination fluorescence; 330,000 compounds, 0.41% hits; inhibition, % at 20 µM;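 active = at least 40% inhibition at 20 µM here, with at most 30% in a related deaminase screen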;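 also: plate controls were A3A with DMSO for no effect and wells lacking A3A enzyme for full effect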
Target sequence (P31941 whole entry, looked up): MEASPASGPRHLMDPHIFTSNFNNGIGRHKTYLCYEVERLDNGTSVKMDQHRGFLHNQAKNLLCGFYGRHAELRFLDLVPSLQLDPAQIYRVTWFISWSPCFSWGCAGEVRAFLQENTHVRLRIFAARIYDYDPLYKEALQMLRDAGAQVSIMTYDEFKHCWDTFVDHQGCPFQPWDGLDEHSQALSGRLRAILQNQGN
TAG inh – inhibitors of triacylglycerol accumulation, primary screen, cell-based, uHTS, fluorescence, H9c2; 230,000 compounds, 0.66% hits; H9c2 cells, Nile Red lipid (TAG) fluorescence; cells loaded with 200 µM oleic acid; AID 651582, 2012; inhibition, % at 12.5 µM;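 active = pattern-corrected inhibition of lipid staining of at least 50% with the nuclear-stain viability signal not falling by more than 50%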;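 also: 0% = DMSO wells and 100% = triacsin C control wells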
H9c2 protect – cardioprotection against H2O2-induced cell death, primary screen, uHTS, H9c2 cells, ATPLite luminescence; H9c2 cardiomyocytes, H2O2 injury protection, 2 h; protection from H2O2 cell death, % at 20 µM; 360,000 compounds, 0.63% hits; AID 588492, 2011;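 active = compounds giving at least 50% protection of heart cells from peroxide-induced death in the single-dose screen, raw or plate-pattern-corrected value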;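 also: 0% = DMSO wells with peroxide and 100% = DMSO wells without peroxide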
* = called active by the depositor; · = not tested or not shown; ! = a repeat was not active. An excerpt weighted towards active compounds, which were near 2.9% of everything screened.

SMILES	A3G deaminase	NadD block	PfG6PD inh	APOBEC3A inh	TAG inh	H9c2 protect
COC(=O)c1[nH]c2c(c1C)C(=O)CC(c1cc(OC)ccc1OC)C2 (stereo not drawn)	-7	-4	7	0	·	57*
CC(C)c1ccc(N2C(=O)CC(Sc3ncn[nH]3)C2=O)cc1 (stereo not drawn)	35	-2	-25	-2	-5	-20
COc1cccc(/C=N/Nc2ncnc3c2ncn3Cc2ccccc2)c1O	0	8	-24	-1	-9	60*
CCc1ccc(CNc2ccc3c(c2)ncn3CC)cc1	-7	-15	26	-4	·	-8
C/C(=N\Nc1nc2ccccc2s1)c1cccs1	-4	-6	33	2	·	-24
O=C(CCCN1C(=O)/C(=C/c2cccs2)SC1=S)NNC(=O)c1ccccc1O	-7	28*	-51	-1	·	60*
COCCCNC(=O)C1CCC(CNS(=O)(=O)c2ccc(C)cc2)CC1 (stereo not drawn)	-6	·	·	0	·	·
CC(C)Oc1ccc(S(=O)(=O)N2CCOCC2)cc1NC(=O)Cc1cccs1	-9	-10	-3	-5	-4	2
CN(C)CCCNC(=O)C[C@H]1C[C@H](C(=O)N2CCOCC2)[C@@]2(CCC3CCCC3)c3[nH]c4cc(-c5ccco5)ccc4c3CCN2C1=O	3	9	3	1	60*	-7
COc1cccc(C(=O)N2CCN(c3ccc(N4CCOCC4)nn3)CC2)c1	23	-6	-13	0	9	0
COc1ccc2ccccc2c1C1CC(=O)N2CN(C)CSC2=C1C#N (stereo not drawn)	-3	22	79*	-4	·	3
NC(CSC(c1ccccc1)(c1ccccc1)c1cccc2ccccc12)C(=O)O (stereo not drawn)	·	42*	49	·	-11	-9
CN1C(=O)/C(=C2\SC(N3CCCCCC3)=NC2=O)c2ccccc21	-5	6	37	1	·	-9
COC(=O)c1cccc(S(=O)(=O)N(Cc2ccco2)Cc2cc3cc(OC)ccc3[nH]c2=O)c1	-4	-3	21	-2	13	78*
CCCCCC/C=N/Nc1nnc(Cc2ccc(OC)c(OC)c2)c(=O)[nH]1	-7	-8	-16	0	·	-4
Cc1ccc(N=Nc2ccc(O)c(/C=N\NC(=O)c3ccc(N)cc3)c2)cc1C	11	48*	6	22	29	56*
CCCNC(=O)Cn1c(=O)/c(=C\c2ccc(-c3ccc([N+](=O)[O-])cc3)o2)s/c1=C\C(=O)C(C)(C)C	·	30*	-26	·	·	14
CCCCC(=O)OCC(=O)C1(O)Cc2c(O)c3c(c(O)c2C(OC2CC(NC(=O)C(F)(F)F)C(O)C(C)O2)C1)C(=O)c1c(OC)cccc1C3=O (stereo not drawn)	·	-9	-1	·	68	-4
O=c1[nH]c(-c2cccnc2)nc2ccccc12	-1	-4	9	5	2	47*
CN(C)CC(C)(C)CNC(C(=O)Nc1ccc(Cl)cc1C(F)(F)F)c1ccccc1 (stereo not drawn)	1	-11	0	4	2	0
COCCNC(=O)C1(C)CCN(C(=O)c2sccc2C)C1 (stereo not drawn)	·	-2	·	·	1	-3
O=C(NCC1CCN(c2ccc(S(=O)(=O)N3CCOCC3)cc2)CC1)Nc1ccccc1F	0	10	15	0	·	-1
COc1ccc(C2=NS(=O)(=O)N(C)C(C(=O)NC3CCCCC3)=C2)cc1OC	2	-2	6	0	-17	-12
Cc1cccc(NC(=O)c2nc[nH]c2C(=O)NCCCNC(=O)c2[nH]cnc2C(=O)Nc2cccc(C)c2)c1	-4	16	1	-2	84*	62*
Cc1ccc(S(=O)(=O)N(C(=O)c2ccncc2)c2ccc(OC(=O)c3ccncc3)c3ccccc23)c(C)c1	0	14	73*	3	25	-31
SMILES	A3G deaminase	NadD block	PfG6PD inh	APOBEC3A inh	TAG inh	H9c2 protect
O=C(NN=C1CCN(Cc2ccccc2)CC1)c1cc2ccccc2cc1O	8	42*	-12	6	-3	24
C[C@@H]1CN([C@H](C)CO)C(=O)CCCn2nncc2CO[C@@H]1CN(C)S(=O)(=O)c1ccc(F)cc1	·	1	-9	·	5	-2
Cc1cc(C2CCCCC2)n(O)c(=O)c1	-6	0	-22	0	16	69*
CCCn1c(=O)c(C(=O)NNC(=O)c2ccc(Cl)cc2Cl)c(O)c2ccccc21	-6	22	-59	-4	·	1
COc1ccc(CNC(=O)COC(=O)c2[nH]c(C)c(C(C)=O)c2C)cc1OC	2	1	-4	3	-4	1
C=CCNc1ncnc2c1cnn2-c1cccc(C)c1	-7	10	19	-1	5	-14
C#CCOCCOCCOCCNc1nc(N2CCN(C(=O)CCCCCCCCCCNC(=O)[C@H]([C@@H](C)CC)n3cc(CCCCN=C(N)N)nn3)CC2)nc(N2CCN(C(=O)CCCCCCCCCCNC(=O)[C@H](CCCN=C(N)N)n3cc(C[C@@H](C)CC)nn3)CC2)n1	-4	·	·	-4	·	·
O=C(Cn1[nH]c(=O)c2ccccc2c1=O)NNC(=O)c1ccccc1	-8	2	-9	-7	-1	62*
CCCCn1c(SCC(=O)c2ccc(O)c(O)c2)nc2ccsc2c1=O	-9	13	-38	-4	5	92*
Cc1cc(C)nc(SCc2ccc(C(=O)N/N=C/c3ccccn3)cc2)n1	-6	-10	5	1	1	69*
O=C1Nc2ccc(Br)cc2C1Cc1ccccc1F (stereo not drawn)	-7	0	89*	1	·	-6
CC(C)c1ccc(C2CC(=O)N3CN(C)CSC3=C2C#N)cc1 (stereo not drawn)	4	13	86*	1	3	-2
COc1ccc2c(c1)c(/C=N/Nc1nc3ccccc3[nH]1)c(C)n2C	-1	20	7	1	50*	-10
Nc1ccccc1N=c1ssnc1Cl	·	3	59	·	1	15
CCCCCCCCCCCCCCCC[n+]1cccc(C(=O)N(CC)CC)c1	-10	8	4	0	59*!	-25
Cc1ccc(NC(=O)CN(C)C(=O)c2cccc(S(=O)(=O)NCc3cccs3)c2)cc1	-5	-4	3	2	2	2
O=C(CSc1nnc(Cc2cccs2)n1CCc1ccccc1)N1CCCc2ccccc21	-1	4	2	-2	·	67*
CC(C)[C@H](NC(=O)c1ccccc1Cl)C(=O)Nc1nc(-c2ccccn2)cs1	-6	-2	-8	-4	-17	70*
CCCCN(C(=O)C1CCCO1)c1c(N)n(CC(C)C)c(=O)[nH]c1=O (stereo not drawn)	-3	0	4	-1	2	-5
CCCNC(=O)c1ccc2c(=O)c(O)c(-c3ccc(Cl)c([N+](=O)[O-])c3)[nH]c2c1	-3	14	-9	-6	20	68*
CC1CN(S(=O)(=O)c2cccc(C(=O)OCc3cc(=O)oc4cc(O)ccc34)c2)CC(C)O1 (stereo not drawn)	1	9	4	12	-1	30
